# Reference: PubChem BioAssay (NCATS)
# Inconclusive results are not listed. A call without a number means that no potency is given here. The source made the active and inactive calls. Calls come from the whole dose curve; as a rule, active = well fitted curve in the direction sought with a large enough effect; inconclusive = small, poorly fitted or top-dose-only effect, or another doubt; inactive = no such curve, though single readings can be large; an effect the other way counts as inactive or inconclusive.
# System: not listed separately
# Assay: Primary qHTS for inhibitors of La Crosse Virus (LACV) - induced cell death in SH-SY5Y cells (AID 1508616);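 note: higher means more rescue of cells from virus-induced death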
# Conditions: SH-SY5Y LACV cytopathicity rescue, ATP luminescence, 6 d; series mostly up to 4.29 µM
# How it was run: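 SH-SY5Y cells (6000/well) plated 24 h, then given compounds by pin transfer and LACV at 0.01 MOI for 6 days at 37C. Viability measured by ATPLite luminescence, normalized to infected DMSO and uninfected DMSO.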
# Note: top concentration of the series differs between compounds.
row,SMILES,outcome
1,CC(C)C(=O)Nc1cccc(C(F)(F)F)c1,inactive
2,CN=C(N)NC(=O)Nc1c(C)cccc1C,inactive
3,O=C1NC(c2ccccc2)(c2ccccc2)C(=O)N1COP(=O)(O)O,inactive
4,CC1(C)S[C@@H]2[C@H](NC(=O)C(c3ccccc3)S(=O)(=O)O)C(=O)N2[C@H]1C(=O)O (stereo partly specified),inactive
5,CCC1(c2cnc[nH]2)Cc2ccccc2C1,inactive
6,CCN(CC)CC(=O)Oc1ccc(NC(C)=O)cc1,inactive
7,O=C(C1CCCCC1)N1CC(=O)N2CCCc3ccccc3C2C1 (stereo unspecified),inactive
8,CC(=O)O[C@@H]1CC2C3CCc4cc(OC(=O)c5ccccc5)ccc4C3CCC2(C)[C@H]1OC(C)=O (stereo partly specified),inactive
9,Cc1ccccc1C(=O)N1CC/C(=N\OS(=O)(=O)O)c2ccc(Cl)cc21,inactive
10,CCOc1ccccc1OCC1CNCCO1 (stereo unspecified),inactive
11,CO/N=C(/C(=O)N[C@@H]1C(=O)N2C(C(=O)OCOC(=O)C(C)(C)C)=C(C)CS[C@H]12)c1csc(N)n1,inactive
12,CCOc1c(N2CCOCC2)cnn(C)c1=O,inactive
13,C=C(C)C(=O)OCC(O)CO (stereo unspecified),inactive
14,C[C@H]1C[C@H](O)c2ccsc2S1(=O)=O,inactive

# Target: Calcium and integrin-binding protein 1 (Homo sapiens) (UniProt Q99828)
# Assay: Primary qHTS for Identification of Calcium Integrin Binding Protein 1 (CIB1) Competitor (AID 1508620);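 note: GST tagged CIB1 binding a fluorescein labelled alphaIIb integrin peptide tracer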
# Conditions: CIB1-GST / FITC-alphaIIb peptide fluorescence polarization; series mostly up to 114 µM
# How it was run: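 Fluorescence polarization competition: GST-tagged CIB1 (1 uM final) preincubated with compound 15 min at room temperature, then FITC-labelled alphaIIb peptide (100 nM final) added. After 15 min at room temperature, polarization read at Ex 480/Em 540.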
# Calcium and integrin-binding protein 1 (Homo sapiens), sequence (Q99828 whole entry, looked up): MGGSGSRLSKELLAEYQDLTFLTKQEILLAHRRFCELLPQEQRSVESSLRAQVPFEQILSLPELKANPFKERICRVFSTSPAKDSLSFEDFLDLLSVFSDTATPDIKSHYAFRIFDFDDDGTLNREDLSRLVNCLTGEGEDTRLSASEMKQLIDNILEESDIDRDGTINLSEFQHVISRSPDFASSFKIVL
row,SMILES,Potency
1,O=C1CC[C@H](C(=O)N2CCCCC2)N1,inactive
2,CCCC(CCC)(C(=O)OCC)C(=O)OCC,inactive
3,Cc1ccc2c(Cl)cc(Cl)c(O)c2n1,inactive
4,N#Cc1cc(NC(=O)C(=O)O)c(Cl)c(NC(=O)C(=O)O)c1,inactive
5,O=C(CCCl)NCc1ccccc1,inactive
6,C=CCOc1cc(Cl)ccc1C(=O)NCCN(CC)CC,inactive
7,COc1cc(C=O)ccc1O,inactive
8,CCN1CCN(C(=O)N[C@@H](C(=O)N[C@@H]2C(=O)N3[C@@H]2SC(C)(C)[C@H]3C(=O)O)c2ccccc2)C(=O)C1=O,inactive
9,Fc1ccc(C(c2ccc(F)cc2)N2CCNCC2)cc1,inactive
10,CCOc1ncc(F)c(=O)[nH]1,inactive
11,CC(COc1ccccc1)NN (stereo unspecified),inactive
12,CC(C)=CCC/C(C)=C/CC/C(C)=C/CCC(=O)OC/C=C(\C)CCC=C(C)C,inactive
13,CCCCC(O)/C=C(C)/C=C/C=C/C(=O)N1CCCC1=O (stereo unspecified),inactive
14,CCCCCC[C@@H](CCC)C(=O)O,inactive
15,CCO[C@H](Cc1ccc(OCCc2ccc(OS(C)(=O)=O)cc2)cc1)C(=O)O,inactive
16,NC(=O)NS(=O)(=O)c1ccc(Cl)cc1,inactive
17,Nc1ccc(C(=O)OCC(O)CO)cc1 (stereo unspecified),inactive
18,CCOC(=O)C(O)c1ccccc1 (stereo unspecified),inactive
19,CC(=O)c1ccc(O)c(C(N)=O)c1,inactive

row,SMILES,Potency
1,Nc1nc(=O)n([C@@H]2O[C@H](CO)[C@@H](O)[C@@H]2F)cc1I,inactive
2,C1=CC2C3C=CC(C3)C2C1 (stereo unspecified),inactive
3,Cc1cc(O)c(C)c(C)c1O,inactive
4,CCCCOC(=O)CCCCCCCCC(=O)OCCCC,inactive
5,CC(C)C(=O)Nc1cccc(C(F)(F)F)c1,inactive
6,CN=C(N)NC(=O)Nc1c(C)cccc1C,inactive
7,O=C1NC(c2ccccc2)(c2ccccc2)C(=O)N1COP(=O)(O)O,inactive
8,CC1(C)S[C@@H]2[C@H](NC(=O)C(c3ccccc3)S(=O)(=O)O)C(=O)N2[C@H]1C(=O)O (stereo partly specified),inactive
9,CCC1(c2cnc[nH]2)Cc2ccccc2C1,inactive
10,CCN(CC)CC(=O)Oc1ccc(NC(C)=O)cc1,inactive
11,O=C(C1CCCCC1)N1CC(=O)N2CCCc3ccccc3C2C1 (stereo unspecified),inactive
12,CC(=O)O[C@@H]1CC2C3CCc4cc(OC(=O)c5ccccc5)ccc4C3CCC2(C)[C@H]1OC(C)=O (stereo partly specified),inactive
13,Cc1ccccc1C(=O)N1CC/C(=N\OS(=O)(=O)O)c2ccc(Cl)cc21,inactive
14,CCOc1ccccc1OCC1CNCCO1 (stereo unspecified),inactive
15,CO/N=C(/C(=O)N[C@@H]1C(=O)N2C(C(=O)OCOC(=O)C(C)(C)C)=C(C)CS[C@H]12)c1csc(N)n1,inactive
16,CCOc1c(N2CCOCC2)cnn(C)c1=O,inactive
17,C=C(C)C(=O)OCC(O)CO (stereo unspecified),inactive
18,C[C@H]1C[C@H](O)c2ccsc2S1(=O)=O,inactive
